Entries with a potency or affinity are not part of this list.
Each compound was assayed on Staphylococcus aureus. Settings: Concentration 32 ug.mL-1; ASSAY_TEST Inhibition of Bacterial Growth; detection method Absorption (OD600); MEDIA CAMHB; plate type 384well; NBS; CORNING #3640; time 18 hr.
Compound O=C(Cc1cc(O)ccc1O)Nc1ccc(O)cc1 has an Inhibition of 29.77%. Compound Oc1ccc(O)c(-c2cn(-c3ccc(O)c(O)c3)nn2)c1 has an Inhibition of 34.68%. Work on O=C(CCc1ccc(O)cc1O)c1cc(O)ccc1O yielded an Inhibition of 23.73%. COc1ccc(OC)c(CC(=O)Nc2cc(OC)ccc2OC)c1 showed an Inhibition of 27.17%. Compound O=C(OCc1ccccc1)N1C(=O)C(c2ccccc2NC(=O)C(F)(F)F)=C(O)C1Cc1ccccc1 (centres undefined) has an Inhibition of 36.54%. Compound CC1C(=O)N(Cc2ccc(OCCN3CCOCC3)cc2)C1(Cc1ccccc1)C(=O)O (centres undefined) has an Inhibition of 11.78%. With COc1ccc(OC)c(-c2cn(-c3ccc(OC)c(OC)c3)nn2)c1 the Inhibition was -11.96%. COc1ccc(OC)c(C(=O)CCc2ccc(O)cc2)c1 showed an Inhibition of 16.63%.

What follows are compounds tested on Escherichia coli. Settings: Concentration 32 ug.mL-1; ASSAY_TEST Inhibition of Bacterial Growth; detection method Absorption (OD600); MEDIA CAMHB; plate type 384well; NBS; CORNING #3640; time 18 hr.
COc1ccc(OC)c(C(=O)/C=C/c2ccc(O)cc2)c1 gave an Inhibition of -21.08%. Work on O=C(/C=C/c1c[nH]c2ccc(O)cc12)c1cc(O)ccc1O yielded an Inhibition of -12.64%. COc1ccc(OC)c(NC(=O)Nc2ccc(OC)cc2OC)c1 gave an Inhibition of -17.47%. Oc1ccc(-n2cc(-c3cc(O)ccc3O)nn2)cc1 gave an Inhibition of -16.85%. O=C(/C=C/c1ccccc1O)c1cc(O)c(O)cc1O gave an Inhibition of -8.37%. COc1ccccc1/C=C/C(=O)c1cc(OC)c(OC)cc1OC showed an Inhibition of -13.16%. COC(=O)c1c(C(Cc2ccccc2)NC(=O)OCc2ccccc2)[nH]c2ccccc12 (centres undefined) showed an Inhibition of -13.62%. Work on COc1ccc(C(=O)/C=C/c2ccc(OC)cc2OC)cc1 yielded an Inhibition of -22.4%. O=C(Cc1cc(O)ccc1O)Nc1ccc(O)cc1O gave an Inhibition of -13.2%. With COc1ccc(OC)c(C(=O)CCc2ccccc2O)c1 the Inhibition was -20.89%. COc1ccc(OC)c(C(=O)/C=C/c2c[nH]c3ccc(OC)cc23)c1 gave an Inhibition of -14.33%. Work on O=C(Nc1ccc(O)cc1O)Nc1cc(O)ccc1O yielded an Inhibition of -13.5%. Compound COc1ccc(CN2C(=O)C(C)C2(Cc2cn(C(=O)OC(C)(C)C)c3ccccc23)C(=O)OC(C)(C)C)cc1 (centres undefined) has an Inhibition of -6.98%. In the case of O=C(Cc1cc(O)ccc1O)Nc1cc(O)ccc1O, the Inhibition is reported as -14.95%. COc1ccc(OC)c(CC(=O)Nc2ccc(OC)cc2OC)c1 was tested, and the Inhibition was -12.34%. In the case of COc1ccc(NC(=O)Cc2cc(OC)ccc2OC)cc1, the Inhibition is reported as -11.77%. Compound COc1ccc(OC)c(C(=O)/C=C/c2ccccc2O)c1 has an Inhibition of -22.92%. For COC(=O)C1(Cc2ccc(OCc3c(Cl)cccc3Cl)cc2)C(C)C(=O)N1Cc1ccc(OC)cc1 (centres undefined), the Inhibition was -12.56%. For O=C(Cc1cc(O)ccc1O)Nc1ccc(O)cc1, the Inhibition was -10.96%. For Oc1ccc(O)c(-c2cn(-c3ccc(O)c(O)c3)nn2)c1, the Inhibition was -12.66%. In the case of O=C(CCc1ccc(O)cc1O)c1cc(O)ccc1O, the Inhibition is reported as -20.02%. COc1ccc(OC)c(CC(=O)Nc2cc(OC)ccc2OC)c1 gave an Inhibition of -12.93%. O=C(OCc1ccccc1)N1C(=O)C(c2ccccc2NC(=O)C(F)(F)F)=C(O)C1Cc1ccccc1 (centres undefined) was tested, and the Inhibition was -6.54%. CC1C(=O)N(Cc2ccc(OCCN3CCOCC3)cc2)C1(Cc1ccccc1)C(=O)O (centres undefined) was tested, and the Inhibition was -10.5%. COc1ccc(OC)c(-c2cn(-c3ccc(OC)c(OC)c3)nn2)c1 showed an Inhibition of -27.73%. For COc1ccc(OC)c(C(=O)CCc2ccc(O)cc2)c1, the Inhibition was -22.53%.

From ChEMBL document CHEMBL4513136, “CO-ADD screening of CSIC (Spain) compounds”
